Assay results taken from PubChem BioAssay AID1159580 (chemical genetic matrix, 2015).
About 2,000 (36%) of roughly 5,500 compounds were called active. Another 18% or so got no clear call; they are omitted. No stated cut-off is given here; in the data, active means normalized growth mostly below about 0.91 (no sharp cut-off); inconclusive means no clear call, values can overlap the other calls; inactive means mostly above about 0.92. The list shows a part of the results.

Experiment: chemical genetic growth profiling, strain panel (AID 1159580);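 further: tested at 20 µM; growth read once vehicle control cultures reached saturation at 30 °C; 1 = growth at the plate median or of vehicle wells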
Conditions: S. cerevisiae deletion strains, growth OD

Measured: normalized growth

CC(=O)NCCCCCC(=O)O
inactive: locus YAL013W, strain DEP1, stronger effect = lower value 1.01 | locus YAL021C, strain ccr4, stronger effect = lower value 1.01 | locus YAL026C, strain drs2, stronger effect = lower value 0.978 | locus YAL030W, strain snc1, stronger effect = lower value 0.99 | locus YBL061C, strain skt5, stronger effect = lower value 0.99 | locus YBR009C, strain hhf1, stronger effect = lower value 0.979 | locus YBR021W, strain FUR4, stronger effect = lower value 1.02 | locus YBR023C, strain chs3, stronger effect = lower value 0.984 | locus YBR171W, strain sec66, stronger effect = lower value 0.999 | locus YBR229C, strain ROT2, stronger effect = lower value 1.01 | locus YBR231C, strain swc5, stronger effect = lower value 0.998 | locus YBR279W, strain paf1, stronger effect = lower value 0.998 | locus YCL011C, strain gbp2, stronger effect = lower value 0.968 | locus YCL016C, strain dcc1, stronger effect = lower value 1 | locus YCL029C, strain bik1, stronger effect = lower value 0.988 | locus YCL061C, strain MRC1, stronger effect = lower value 1 | locus YCL069W, strain vba3, stronger effect = lower value 0.979 | locus YCR088W, strain abp1, stronger effect = lower value 0.99 | locus YDL005C, strain med2, stronger effect = lower value 0.984 | locus YDL035C, strain GPR1, stronger effect = lower value 1.02 | locus YDL040C, strain nat1, stronger effect = lower value 0.995 | locus YDL074C, strain BRE1, stronger effect = lower value 1.04 | locus YDL101C, strain DUN1, stronger effect = lower value 1.02 | locus YDL134C, strain PPH21, stronger effect = lower value 1 | locus YDL185W, strain tfp1, stronger effect = lower value 0.985 | locus YDL192W, strain arf1, stronger effect = lower value 0.988 | locus YDR001C, strain nth1, stronger effect = lower value 0.987 | locus YDR069C, strain doa4, stronger effect = lower value 0.993 | locus YDR101C, strain arx1, stronger effect = lower value 0.986 | locus YDR137W, strain rgp1, stronger effect = lower value 1.01 | locus YDR159W, strain sac3, stronger effect = lower value 0.976 | locus YDR162C, strain NBP2, stronger effect = lower value 1.01 | locus YDR195W, strain ref2 0.982 | locus YDR297W, strain sur2, stronger effect = lower value 0.993 | locus YDR318W, strain mcm21, stronger effect = lower value 0.992 | locus YDR334W, strain swr1, stronger effect = lower value 0.979 | locus YDR335W, strain msn5, stronger effect = lower value 1 | locus YDR388W, stronger effect = lower value 0.97 | locus YDR392W, strain spt3, stronger effect = lower value 0.891 | locus YDR502C, strain sam2, stronger effect = lower value 0.98 | locus YEL003W, strain gim4, stronger effect = lower value 0.969 | locus YEL037C, strain rad23, stronger effect = lower value 0.972 | locus YEL061C, strain CIN8 (second series), stronger effect = lower value 0.977 | locus YEL061C, strain CIN8, stronger effect = lower value 1.01 | locus YER015W, strain faa2, stronger effect = lower value 1 | locus YER016W, strain bim1, stronger effect = lower value 0.997 | locus YER110C, stronger effect = lower value 0.986 | locus YER111C, strain swi4, stronger effect = lower value 0.967 | locus YER155C, strain BEM2 (second series), stronger effect = lower value 1.01 | locus YER155C, strain BEM2, stronger effect = lower value 1.01 | locus YER167W, strain BCK2, stronger effect = lower value 1 | locus YFR010W, strain ubp6, stronger effect = lower value 0.983 | locus YGL078C, strain dbp3, stronger effect = lower value 0.974 | locus YGL086W, strain mad1, stronger effect = lower value 1 | locus YGL167C, strain pmr1, stronger effect = lower value 0.969 | locus YGL173C, strain kem1, stronger effect = lower value 0.99 | locus YGL227W, strain vid30, stronger effect = lower value 0.97 | locus YGL240W, strain doc1, stronger effect = lower value 0.993 | locus YGL248W, strain PDE1, stronger effect = lower value 1.03 | locus YGL253W, strain hxk2, stronger effect = lower value 0.991 | locus YGR135W, strain pre9, stronger effect = lower value 0.979 | locus YGR229C, strain SMI1, stronger effect = lower value 1.01 | locus YGR252W, strain gcn5, stronger effect = lower value 0.954 | locus YHR013C, strain ard1, stronger effect = lower value 0.946 | locus YHR027C, strain rpn1, stronger effect = lower value 1.01 | locus YHR030C, strain SLT2, stronger effect = lower value 1.01 | locus YHR079C, strain IRE1 (second series), stronger effect = lower value 0.992 | locus YHR094C, strain hxt1, stronger effect = lower value 0.984 | locus YHR129C, strain ARP1, stronger effect = lower value 1.01 | locus YHR142W, strain chs7, stronger effect = lower value 1.02 | locus YHR200W, strain rpn10, stronger effect = lower value 0.994 | locus YIL066C, strain RNR3, stronger effect = lower value 1.03 | locus YIL073C, strain SPO22, stronger effect = lower value 0.979 | locus YIL125W, strain kgd1, stronger effect = lower value 0.981 | locus YIR030C, strain dcg1, stronger effect = lower value 0.998 | locus YJL092W, strain hpr5, stronger effect = lower value 0.99 | locus YJL095W, strain BCK1 (second series), stronger effect = lower value 1.01 | locus YJL095W, strain BCK1, stronger effect = lower value 1.03 | locus YJL115W, strain asf1, stronger effect = lower value 0.98 | locus YJL129C, strain trk1, stronger effect = lower value 1 | locus YJL134W, strain LCB3, stronger effect = lower value 1.01 | locus YJL154C, strain vps35, stronger effect = lower value 0.978 | locus YJL164C, strain tpk1, stronger effect = lower value 1.02 | locus YJL166W, strain qcr8, stronger effect = lower value 1.01 | locus YJL168C, strain set2, stronger effect = lower value 0.986 | locus YJL187C, strain SWE1 (second series), stronger effect = lower value 1.03
